What was measured:
Test in all cases: DAPPL (digital affinity profiling via proximity ligation, sequencing); 10 mM Tris-HCl pH 7.5, 50 mM NaCl, 1 mM DTT, 4% glycerol, room temperature, 30 min; GST-TFs on glutathione beads, 16-mer random dsDNA library, 0.1% formaldehyde crosslink after washing; high values mean tight binding
Settings in all cases: protein: recombinant; tags: N-terminal GST; dsDNA, one strand shown
ERF = biological target: T1, ERF (Homo sapiens, UniProt P50548 1-548)
T1 sequence: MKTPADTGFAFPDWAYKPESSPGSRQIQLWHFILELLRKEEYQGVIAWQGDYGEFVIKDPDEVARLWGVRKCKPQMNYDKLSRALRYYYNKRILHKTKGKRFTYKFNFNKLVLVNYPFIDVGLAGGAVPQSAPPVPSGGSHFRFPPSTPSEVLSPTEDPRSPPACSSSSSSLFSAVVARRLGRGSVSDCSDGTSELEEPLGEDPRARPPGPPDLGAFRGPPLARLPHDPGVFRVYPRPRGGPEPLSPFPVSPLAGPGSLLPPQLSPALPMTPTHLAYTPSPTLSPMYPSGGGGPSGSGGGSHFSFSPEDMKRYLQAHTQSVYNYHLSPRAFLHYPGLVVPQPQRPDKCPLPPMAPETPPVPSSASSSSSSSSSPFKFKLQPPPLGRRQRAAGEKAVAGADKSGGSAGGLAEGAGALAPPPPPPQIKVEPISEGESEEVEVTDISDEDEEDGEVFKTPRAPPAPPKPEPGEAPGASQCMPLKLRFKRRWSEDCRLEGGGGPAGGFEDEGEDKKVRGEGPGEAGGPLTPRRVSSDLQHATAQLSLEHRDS
In short: (§1)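 Binding signal is defined as a hexamer's read frequency for one factor over its frequency for the tag-only sample. To obtain reads, GST-fused human transcription factors were expressed in yeast, captured on glutathione beads, barcoded with DNA and pooled with that sample. Pools met 200 nmole of a 16-mer random double-stranded DNA library in Tris/NaCl/DTT/glycerol buffer for 30 min at room temperature before washing, 0.1% formaldehyde crosslinking, proximity ligation (BsaI/T4 ligase, 1 h, 37 °C), PCR and Illumina NextSeq500 sequencing.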

ETV3L = biological target: T2, ETV3L (Homo sapiens, UniProt Q6ZN32 1-361)
T2 sequence: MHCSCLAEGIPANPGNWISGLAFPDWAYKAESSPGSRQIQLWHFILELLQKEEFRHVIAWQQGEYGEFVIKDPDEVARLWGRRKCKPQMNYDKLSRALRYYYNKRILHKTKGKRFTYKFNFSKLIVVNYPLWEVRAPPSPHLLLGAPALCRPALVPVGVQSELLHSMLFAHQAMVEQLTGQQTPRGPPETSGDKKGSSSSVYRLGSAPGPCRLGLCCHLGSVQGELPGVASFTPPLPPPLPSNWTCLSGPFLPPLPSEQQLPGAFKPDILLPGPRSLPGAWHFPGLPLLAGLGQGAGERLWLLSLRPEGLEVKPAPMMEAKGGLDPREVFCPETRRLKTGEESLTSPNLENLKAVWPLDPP
In short: as §1

ETS2 = biological target: T3, ETS2 (Homo sapiens, UniProt P15036 1-469)
T3 sequence: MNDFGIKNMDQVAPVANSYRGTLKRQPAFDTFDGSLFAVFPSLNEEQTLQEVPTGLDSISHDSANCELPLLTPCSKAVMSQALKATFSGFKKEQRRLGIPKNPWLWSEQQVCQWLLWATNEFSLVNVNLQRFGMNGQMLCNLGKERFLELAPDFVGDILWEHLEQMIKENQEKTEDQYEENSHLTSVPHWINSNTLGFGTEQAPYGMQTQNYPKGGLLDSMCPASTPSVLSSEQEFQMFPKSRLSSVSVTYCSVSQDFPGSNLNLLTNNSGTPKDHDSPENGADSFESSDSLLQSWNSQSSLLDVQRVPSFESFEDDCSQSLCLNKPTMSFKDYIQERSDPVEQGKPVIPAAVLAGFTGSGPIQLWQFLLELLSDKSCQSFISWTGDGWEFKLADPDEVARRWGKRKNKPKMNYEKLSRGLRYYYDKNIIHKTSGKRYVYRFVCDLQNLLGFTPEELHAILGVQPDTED
In short: as §1

SPDEF = biological target: T4, SPDEF (Homo sapiens, UniProt O95238 1-335)
T4 sequence: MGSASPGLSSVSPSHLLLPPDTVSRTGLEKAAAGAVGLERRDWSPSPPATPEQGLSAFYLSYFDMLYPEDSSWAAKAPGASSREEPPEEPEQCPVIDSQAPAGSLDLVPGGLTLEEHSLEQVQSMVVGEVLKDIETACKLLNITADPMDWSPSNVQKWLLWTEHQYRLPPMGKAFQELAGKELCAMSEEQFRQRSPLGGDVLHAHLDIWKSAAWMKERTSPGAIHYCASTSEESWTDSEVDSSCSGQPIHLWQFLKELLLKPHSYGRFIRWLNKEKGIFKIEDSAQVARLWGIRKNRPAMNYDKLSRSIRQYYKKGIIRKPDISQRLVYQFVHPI
In short: as §1

ETV7 = biological target: T5, ETV7 (Homo sapiens, UniProt Q9Y603 1-341)
T5 sequence: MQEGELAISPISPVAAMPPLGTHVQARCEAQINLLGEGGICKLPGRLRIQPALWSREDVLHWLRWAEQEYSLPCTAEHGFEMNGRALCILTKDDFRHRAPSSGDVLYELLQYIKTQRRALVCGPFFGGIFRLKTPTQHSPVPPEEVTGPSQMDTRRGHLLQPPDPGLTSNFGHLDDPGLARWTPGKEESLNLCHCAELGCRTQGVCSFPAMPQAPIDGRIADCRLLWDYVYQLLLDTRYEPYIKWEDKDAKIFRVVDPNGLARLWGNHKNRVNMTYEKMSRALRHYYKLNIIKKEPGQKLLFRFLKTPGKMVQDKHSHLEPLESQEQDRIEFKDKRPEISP
In short: as §1

ELF5 = biological target: T6, ELF5 (Homo sapiens, UniProt Q9UKW6-2 1-255)
T6 sequence: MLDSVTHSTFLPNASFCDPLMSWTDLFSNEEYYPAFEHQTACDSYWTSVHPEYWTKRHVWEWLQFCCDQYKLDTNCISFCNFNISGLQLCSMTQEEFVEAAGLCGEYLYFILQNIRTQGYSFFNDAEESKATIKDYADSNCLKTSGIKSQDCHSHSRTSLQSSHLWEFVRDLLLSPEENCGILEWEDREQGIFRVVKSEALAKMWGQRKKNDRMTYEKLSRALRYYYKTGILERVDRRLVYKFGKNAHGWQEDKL
In short: as §1

ETV3 = biological target: T7, ETV3 (Homo sapiens, UniProt P41162-2 1-143)
T7 sequence: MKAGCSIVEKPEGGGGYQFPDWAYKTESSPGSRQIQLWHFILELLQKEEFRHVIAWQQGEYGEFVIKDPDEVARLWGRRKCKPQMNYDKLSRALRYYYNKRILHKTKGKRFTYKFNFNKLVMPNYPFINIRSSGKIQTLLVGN
In short: as §1

ETV6 = ETV6 (Homo sapiens, UniProt P41212 1-452)
ETV6, sequence (P41212 whole entry): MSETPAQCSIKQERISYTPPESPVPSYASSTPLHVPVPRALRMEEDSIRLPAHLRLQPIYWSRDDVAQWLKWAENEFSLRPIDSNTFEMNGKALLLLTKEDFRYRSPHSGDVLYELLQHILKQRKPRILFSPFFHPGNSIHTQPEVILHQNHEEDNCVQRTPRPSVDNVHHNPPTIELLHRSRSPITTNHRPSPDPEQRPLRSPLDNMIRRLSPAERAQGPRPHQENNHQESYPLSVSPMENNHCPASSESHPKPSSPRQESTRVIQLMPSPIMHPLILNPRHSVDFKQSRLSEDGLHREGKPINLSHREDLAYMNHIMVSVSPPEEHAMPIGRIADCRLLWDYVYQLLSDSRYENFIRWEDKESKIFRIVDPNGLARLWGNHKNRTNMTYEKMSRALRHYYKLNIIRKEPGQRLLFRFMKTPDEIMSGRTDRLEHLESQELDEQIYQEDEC
In short: as §1

Row | Sequence | binding signal (ERF) | binding signal (ETV3L) | binding signal (ETS2) | binding signal (SPDEF) | binding signal (ETV7) | binding signal (ELF5) | binding signal (ETV3) | binding signal (ETV6)
1 | TAATTA | 1.24 fold enrichment (6-mer frequency, TF over GST control) | 1.23 fold enrichment (6-mer frequency, TF over GST control) | 1.34 fold enrichment (6-mer frequency, TF over GST control) | 1.24 fold enrichment (6-mer frequency, TF over GST control) | 1.35 fold enrichment (6-mer frequency, TF over GST control) | 1.2 fold enrichment (6-mer frequency, TF over GST control) | 1.19 fold enrichment (6-mer frequency, TF over GST control) | 1.36 fold enrichment (6-mer frequency, TF over GST control)
2 | CCTCCA | 1.34 fold enrichment (6-mer frequency, TF over GST control) | 1.24 fold enrichment (6-mer frequency, TF over GST control) | 1.31 fold enrichment (6-mer frequency, TF over GST control) | 1.34 fold enrichment (6-mer frequency, TF over GST control) | 1.36 fold enrichment (6-mer frequency, TF over GST control) | 1.42 fold enrichment (6-mer frequency, TF over GST control) | 1.24 fold enrichment (6-mer frequency, TF over GST control) | 1.29 fold enrichment (6-mer frequency, TF over GST control)
3 | CACTAA | 1.21 fold enrichment (6-mer frequency, TF over GST control) | 1.28 fold enrichment (6-mer frequency, TF over GST control) | 1.18 fold enrichment (6-mer frequency, TF over GST control) | 1.15 fold enrichment (6-mer frequency, TF over GST control) | 1.19 fold enrichment (6-mer frequency, TF over GST control) | 1.14 fold enrichment (6-mer frequency, TF over GST control) | 1.07 fold enrichment (6-mer frequency, TF over GST control) | 1.12 fold enrichment (6-mer frequency, TF over GST control)
4 | CTCAAC | 1.15 fold enrichment (6-mer frequency, TF over GST control) | 1.41 fold enrichment (6-mer frequency, TF over GST control) | 1.27 fold enrichment (6-mer frequency, TF over GST control) | 1.24 fold enrichment (6-mer frequency, TF over GST control) | 1.11 fold enrichment (6-mer frequency, TF over GST control) | 1.16 fold enrichment (6-mer frequency, TF over GST control) | 1.28 fold enrichment (6-mer frequency, TF over GST control) | 1.24 fold enrichment (6-mer frequency, TF over GST control)
5 | TTGCGA | 1.29 fold enrichment (6-mer frequency, TF over GST control) | 1.14 fold enrichment (6-mer frequency, TF over GST control) | 1.14 fold enrichment (6-mer frequency, TF over GST control) | 1.11 fold enrichment (6-mer frequency, TF over GST control) | 1.14 fold enrichment (6-mer frequency, TF over GST control) | 1.12 fold enrichment (6-mer frequency, TF over GST control) | 1.08 fold enrichment (6-mer frequency, TF over GST control) | 1.11 fold enrichment (6-mer frequency, TF over GST control)
6 | CAATAC | 1.38 fold enrichment (6-mer frequency, TF over GST control) | 1.3 fold enrichment (6-mer frequency, TF over GST control) | 1.22 fold enrichment (6-mer frequency, TF over GST control) | 1.23 fold enrichment (6-mer frequency, TF over GST control) | 1.35 fold enrichment (6-mer frequency, TF over GST control) | 1.18 fold enrichment (6-mer frequency, TF over GST control) | 1.29 fold enrichment (6-mer frequency, TF over GST control) | 1.22 fold enrichment (6-mer frequency, TF over GST control)
7 | CCGCAT | 1.46 fold enrichment (6-mer frequency, TF over GST control) | 1.6 fold enrichment (6-mer frequency, TF over GST control) | 1.56 fold enrichment (6-mer frequency, TF over GST control) | 1.64 fold enrichment (6-mer frequency, TF over GST control) | 1.44 fold enrichment (6-mer frequency, TF over GST control) | 1.75 fold enrichment (6-mer frequency, TF over GST control) | 1.57 fold enrichment (6-mer frequency, TF over GST control) | 1.59 fold enrichment (6-mer frequency, TF over GST control)
8 | AACACA | 1.39 fold enrichment (6-mer frequency, TF over GST control) | 1.34 fold enrichment (6-mer frequency, TF over GST control) | 1.38 fold enrichment (6-mer frequency, TF over GST control) | 1.41 fold enrichment (6-mer frequency, TF over GST control) | 1.46 fold enrichment (6-mer frequency, TF over GST control) | 1.36 fold enrichment (6-mer frequency, TF over GST control) | 1.35 fold enrichment (6-mer frequency, TF over GST control) | 1.29 fold enrichment (6-mer frequency, TF over GST control)

Reference: paper PMC7862700, “An all-to-all approach to the identification of sequence-specific readers for epigenetic DNA modifications on cytosine”
